Screens from PubChem.
KB-3-1 cytotox – KB-3-1 parental cell cytotoxicity. KB-3-1 viability, CellTiter-Glo ATP luminescence, 72 h. Potency, µM (top dose mostly 46.1 µM), hits mostly cytotoxic. 1.4% of 400,000 active; note: % is set by controls: 0 for no effect and ±100 for the full control effect; nearly all actives have a fitted effect of over 60% in size
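Using CellTiter-Glo luminescence, growth of non-resistant KB-3-1 adenocarcinoma cells is assessed 72 h after pin-tool compound addition at 37 °C. Normalized responses across the concentration series yield fitted curves.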
SW480 rereplic – DNA re-replication induction in SW480 cells; SW480 DNA re-replication, Hoechst DNA content imaging, 48 h; Potency, µM (doses to about 46.1 µM), without a hit: top-dose re-replication activation, hits mostly activators; 1.8% of 340,000 active; AID 624297; note: % of control where 0% means no effect; nearly all actives have a fitted effect of over 55% in size
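DNA re-replication was detected as more nuclei of elevated Hoechst intensity after 48 hr exposure to compound (23 nL pinned per well of 250 cells).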
MCF10A rerep – DNA re-replication induction in MCF 10a cells. AID 624296. 2.9% of 350,000 active. MCF 10A DNA re-replication, Hoechst nuclear intensity, 48 h. Potency, µM (series often up to 46.1 µM), without a hit: at the highest dose activity, positive = re-replication, usual class: activators; note: % of control where 0% means no effect; nearly all actives have a fitted effect of over 50% in size
KB-V1 cytotox – kills drug-selected multidrug resistant KB-V1 cells; KB-V1 MDR cells viability, CellTiter-Glo, 72 h; Potency, µM (series often up to 46.1 µM), most hits filed as cytotoxic; 3.4% of 400,000 active; AID 1347076; note: % is set by controls: 0 for no effect and ±100 for the full control effect; nearly all actives have a fitted effect of over 60% in size
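Readout: CellTiter-Glo luminescence, 10 min after addition. Cells: KB-V1 MDR subline, 72 h at 37 degrees C with compound. Analysis: corrected, normalized data fitted to concentration-effect curves.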
ELG1 repair inh – blocks ELG1-dependent DNA repair in HEK293T cells; HEK293T ELG1-luciferase reporter, luminescence, 16 h; DNA damage induced by 5-fluorouridine; AID 504467; 2.3% of 330,000 active; Potency, µM (series often up to 46.1 µM), for the others: top-dose activity change, negative = inhibition, hits mostly inhibitors; note: % is set by controls: 0 for no effect and ±100 for the full control effect; nearly all actives have a fitted effect of over 55% in size
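Quantitative HTS, concentration-response format. 2,000 cells/well co-treated with 5-fluorouridine and compound, 16 hr in 5% CO2 at 37 °C; ONE-Glo luminescence read after 30 min.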
Numbers without * were called inactive; [ ] = remark or other dose. Rows were chosen to be rich in hits. Some 8.1% of all compounds tested hit in one or more screens of this group. Calls come from the whole dose curve; as a rule, active = well fitted curve in the direction sought with a large enough effect; inconclusive = small, poorly fitted or top-dose-only effect, or another doubt; inactive = no such curve, though single readings can be large; an effect the other way counts as inactive or inconclusive. Potency is the fitted concentration of half-maximal effect.

Screening Cc1nc2ccccc2c2oc(C(=O)N3CCc4ccccc4C3)cc12 returned KB-3-1 cytotox inactive, SW480 rereplic -2%, MCF10A rerep 5%, KB-V1 cytotox inactive and ELG1 repair inh 26µM*.
`CCCCCCCCCc1nc2sc3c(c2c(=O)n1NC(=O)c1ccc([N+](=O)[O-])cc1)CC(C)(C)OC3` gave KB-3-1 cytotox inactive, SW480 rereplic 9%, MCF10A rerep 6.5µM*, KB-V1 cytotox inconclusive and ELG1 repair inh -10%.
Screening Cc1cc(=O)c2cc(Br)ccc2[nH]1 returned KB-3-1 cytotox inactive, SW480 rereplic 0%, MCF10A rerep 4%, KB-V1 cytotox 16µM* and ELG1 repair inh -8%.
Cc1ccc(NC(=O)CN(C)C(=O)C(C)N2CCN(Cc3ccccc3C)CC2)cc1 (configuration not stated) was read as KB-3-1 cytotox inactive, SW480 rereplic 1%, MCF10A rerep 0%, KB-V1 cytotox 9.2µM* and ELG1 repair inh -1%.
`Cc1cc(C)c(C)c(S(=O)(=O)N2CCC(C(=O)Nc3ccc(S(=O)(=O)N4CCOCC4)cc3)CC2)c1C` gave KB-3-1 cytotox inconclusive, SW480 rereplic 20%, MCF10A rerep inconclusive, KB-V1 cytotox inconclusive and ELG1 repair inh 12µM*.
CCN(CC)c1ccc(-c2nn3c(-c4n[nH]c5c4CCC5)nnc3s2)cc1 was read as KB-3-1 cytotox inconclusive, SW480 rereplic 1.8µM*, MCF10A rerep 1.5µM*, KB-V1 cytotox inconclusive and ELG1 repair inh 1%.
For O=C(/C=C1\SC(=O)NC1=O)Nc1ccc(C(=O)O)cc1 the results were KB-3-1 cytotox inactive, SW480 rereplic -1%, MCF10A rerep 0%, KB-V1 cytotox inactive and ELG1 repair inh 3%.
Screening O=C1CC(c2ccc(F)cc2)CC(O)=C1C=NCCN1CCNCC1 (configuration not stated) returned KB-3-1 cytotox inactive, SW480 rereplic 3%, MCF10A rerep -23% and KB-V1 cytotox inactive.
`O=C(Nc1cccc([N+](=O)[O-])c1)c1ccc2c(c1)OCCO2` gave KB-3-1 cytotox inconclusive, SW480 rereplic -115%, MCF10A rerep 7%, KB-V1 cytotox 21µM* and ELG1 repair inh inconclusive.
For Cc1noc(C)c1CSCC(=O)N1CCN(c2ccc(F)cc2)CC1 the results were KB-3-1 cytotox inconclusive, SW480 rereplic -12%, MCF10A rerep -1%, KB-V1 cytotox 2.9µM* and ELG1 repair inh 11µM*.
Screening CCOC(=O)c1[nH]c(C)c(C(=O)NCCc2ccc(OC)cc2)c1C returned KB-3-1 cytotox inactive, SW480 rereplic -1%, MCF10A rerep inconclusive, KB-V1 cytotox 15µM* and ELG1 repair inh -6%.
Screening COc1ccc(S(=O)(=O)N2CCOC2CNC(=O)C(=O)NCCc2c[nH]c3ccccc23)cc1 (configuration not stated) returned KB-3-1 cytotox inconclusive, SW480 rereplic 0%, MCF10A rerep 4%, KB-V1 cytotox inactive and ELG1 repair inh inconclusive.
For Cc1ccc(C(=O)N/N=C(\CC(C)C)c2ccccc2)cc1 the results were KB-3-1 cytotox inactive, SW480 rereplic 23µM*, MCF10A rerep 16%, KB-V1 cytotox inconclusive and ELG1 repair inh 25%.
For Cc1cc(C)c(C#N)c(SCc2ccc(C(=O)O)cc2)n1 the results were KB-3-1 cytotox inactive, SW480 rereplic 6%, MCF10A rerep 0%, KB-V1 cytotox inactive and ELG1 repair inh 16%.
For CCCn1c(C)c(C(=O)OCC)c(O)c(-c2ccccc2)c1=O the results were KB-3-1 cytotox inactive, SW480 rereplic -80%, MCF10A rerep 28% and KB-V1 cytotox inactive.
Screening COc1ccc(Cl)cc1NC(=O)c1noc2c1CCc1ccccc1-2 returned KB-3-1 cytotox inactive and KB-V1 cytotox inactive.
For Cc1cccc(CSc2ccc3nnc(-c4cccnc4)n3n2)c1 the results were KB-3-1 cytotox inactive, SW480 rereplic -3%, MCF10A rerep -5%, KB-V1 cytotox inactive and ELG1 repair inh 15%.
For O=C1c2ccccc2C(=O)N1CCn1c(=O)oc2ccccc21 the results were KB-3-1 cytotox inactive, SW480 rereplic 3%, MCF10A rerep inconclusive, KB-V1 cytotox inactive and ELG1 repair inh 20%.
Cc1ccc(NC(=O)c2ccc([N+](=O)[O-])s2)cc1S(=O)(=O)N1CCOCC1 was read as KB-3-1 cytotox 18µM*, SW480 rereplic inconclusive, MCF10A rerep 1%, KB-V1 cytotox inactive and ELG1 repair inh 6.5µM*.
CC(C)C(=O)NC(c1ccc(N(C)C)cc1)c1ccc2cccnc2c1O (configuration not stated) was read as KB-3-1 cytotox inconclusive and KB-V1 cytotox inactive.
`N#CC(Nc1ccccc1)c1ccccc1OCc1ccccc1` (configuration not stated) gave KB-3-1 cytotox inactive, SW480 rereplic inconclusive, MCF10A rerep 10%, KB-V1 cytotox inactive and ELG1 repair inh -3%.
Screening O=C(CCC(=O)N1CCc2ccccc2C1)N1CCN(S(=O)(=O)c2ccccc2)CC1 returned KB-3-1 cytotox inactive, SW480 rereplic 0%, MCF10A rerep -3%, KB-V1 cytotox 13µM* and ELG1 repair inh inconclusive.
CC(=C/c1ccccc1)/C=N/Nc1nc(N2CCCCC2)nc(N2CCCCC2)n1 was read as KB-3-1 cytotox inactive, SW480 rereplic -7%, MCF10A rerep -4%, KB-V1 cytotox inconclusive and ELG1 repair inh -4%.
For COc1cccc(C(=O)Nc2ccc(F)cc2F)c1 the results were KB-3-1 cytotox inactive, SW480 rereplic -10%, MCF10A rerep 4%, KB-V1 cytotox inactive and ELG1 repair inh inconclusive.
For CC(C)Cc1ccc(C(C)C(=O)Nc2ncccn2)cc1 (configuration not stated) the results were KB-3-1 cytotox inactive, SW480 rereplic 3%, MCF10A rerep 17%, KB-V1 cytotox inactive and ELG1 repair inh -17%.
For CN(CC(=O)Nc1ccc(Cl)cc1)C(=O)c1cccc(S(=O)(=O)N2CCN(Cc3ccccc3)CC2)c1 the results were KB-3-1 cytotox 16µM*, SW480 rereplic 10%, MCF10A rerep inconclusive, KB-V1 cytotox inconclusive and ELG1 repair inh inconclusive.
Screening COc1ccccc1C=NNc1ccc([N+](=O)[O-])cn1 returned KB-3-1 cytotox inactive, SW480 rereplic -2%, MCF10A rerep -1% and KB-V1 cytotox inactive.
Screening CCOC(=O)c1c(Nc2ccccc2)sc(/C=C2\C=Nc3ccccc32)c1O returned KB-3-1 cytotox inactive, SW480 rereplic -5%, MCF10A rerep 25%, KB-V1 cytotox inactive and ELG1 repair inh -11%.
